Screening data (PubChem)
ANO1 activ: activators or potentiators of mouse TMEM16A chloride channel | HEK293 TMEM16A/YFP-H148Q/I152L, iodide quench fluorescence; stronger effect = lower value | Q8BHY3 | actives 0.3% (n = 340,000) | B-score at 10 µM | AID 623877;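 active means fluorescence-ratio B-score plate-corrected deviation score at least 3 library SD below zero, with starting fluorescence score within 5 deviations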;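 further: channel opened by trigger with iodide after compound preincubation; score built on the fluorescence ratio of max minus min over baseline; more negative score means more quench and so TMEM16A activation or potentiation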
GPR7 antag: antagonists of human GPR7 (neuropeptides B/W receptor 1). actives 1.1% (n = 290,000). GPR7-expressing cells, fluorescence antagonist assay. inhibition, % at 4.4 µM. P48145. AID 1861; in the data active means inhibition above about 16%, passing the limit was not always enough;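 further: cells stimulated with the agonist NPW; 0% = agonist with vehicle and 100% = vehicle without agonist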
Target sequence (P48145 whole entry, looked up): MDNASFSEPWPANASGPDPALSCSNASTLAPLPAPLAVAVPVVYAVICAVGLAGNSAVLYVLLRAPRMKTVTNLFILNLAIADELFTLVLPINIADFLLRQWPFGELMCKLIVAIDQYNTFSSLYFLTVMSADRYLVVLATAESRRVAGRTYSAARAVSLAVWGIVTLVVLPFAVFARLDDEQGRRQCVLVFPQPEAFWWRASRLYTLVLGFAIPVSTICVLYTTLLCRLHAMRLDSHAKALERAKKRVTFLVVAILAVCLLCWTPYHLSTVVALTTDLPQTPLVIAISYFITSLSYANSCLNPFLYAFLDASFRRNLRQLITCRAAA
CHT allo act: human CHT allosteric activation; CHT-expressing cells, membrane potential dye, choline EC20; stronger effect = higher value; LV-AA mutant CHT in HEK293 cells; B-score at 10 µM; Q9GZV3; actives 0.49% (n = 310,000);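 active means initial fluorescence not abnormally high and integrated response B-score, plate-corrected, over 3 SD above library mean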
CHT inh: inhibits the human high affinity choline transporter. B-score at 10 µM. CHT-expressing cells, membrane potential dye, choline response; stronger effect = lower value. AID 488975. actives 0.86% (n = 310,000);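 active means B-score over 3 SD under the library average, and starting fluorescence ratio not unusually high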;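 further: choline stimulus applied at its EC90 after an EC20 pre-addition; B-score computed on integrated fluorescence ratio after choline addition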
Kir21 block: blocks the mouse Kir2.1 inward-rectifier potassium channel | HEK293-Kir2.1, FluxOR thallium flux fluorescence; stronger effect = lower value | B-score at 10 µM | actives 0.85% (n = 310,000) | AID 1672;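 active means fluorescence ratio B-score at or below minus 3 SD of library scores, with starting-brightness B-score within 2 SD, cut at about -4.2 in these data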;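 further: channel flux triggered by added potassium and thallium sulfate stimulus; B-score of peak minus minimum fluorescence over baseline after thallium stimulus; more negative B-score means stronger Kir2.1 block with less thallium influx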
ANO1 block: blocks the mouse calcium-activated chloride channel TMEM16A | HEK293 TMEM16A/YFP iodide influx fluorescence, ionomycin | normalized B-score (activity score, 25-100; higher = stronger inhibition) at 10 µM | actives 1.2% (n = 310,000) | AID 588511;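 active means ratio plate-corrected score three or more library SD toward inhibition, starting fluorescence score within five deviations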;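 further: score derived from kinetic fluorescence span divided by baseline fluorescence per well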
Starred values were filed as active, the others as inactive. In the library only some 3.7% were active in any assay of this set; here they are far more common.

Screening Oc1cccc(-c2nc3ccccc3s2)c1 returned ANO1 activ inactive, GPR7 antag -15, CHT allo act inactive, CHT inh inactive, Kir21 block 0.47 and ANO1 block inactive.
`CNC(=S)N/N=C/c1ccc(-c2cc([N+](=O)[O-])ccc2Cl)o1` gave ANO1 activ inactive, GPR7 antag -2, CHT allo act inactive, CHT inh inactive, Kir21 block 0.28 and ANO1 block inactive.
For COCCN(CCOC)C(=O)c1ccc(NS(=O)(=O)c2ccc3[nH]c(=O)[nH]c3c2)cc1 the results were ANO1 activ inactive, GPR7 antag 0, CHT allo act inactive, CHT inh inactive, Kir21 block 1.7 and ANO1 block inactive.
`Cc1ccc(CN(C)C(=O)c2cc(COc3cccc(C(F)(F)F)c3)on2)o1` gave ANO1 activ inactive, GPR7 antag -4, CHT allo act inactive, CHT inh inactive, Kir21 block -4.6* and ANO1 block inactive.
For CN1CCc2c(sc(NC(=O)c3ccco3)c2C(N)=O)C1 the results were ANO1 activ inactive, GPR7 antag -14, CHT allo act inactive, CHT inh inactive, Kir21 block 0.4 and ANO1 block inactive.
O=C(CNC(=O)c1ccc2c(c1)OCCO2)N=Nc1c(O)[nH]c2ccccc12 was read as ANO1 activ inactive, GPR7 antag 7, CHT allo act inactive, CHT inh inactive, Kir21 block 0.45 and ANO1 block inactive.
For Clc1ccc(CSc2nnc(-c3cccnc3)n2Cc2ccco2)c(Cl)c1 the results were ANO1 activ inactive, GPR7 antag 12, CHT allo act inactive, CHT inh inactive, Kir21 block -4.3* and ANO1 block inactive.
For Cc1ccc(OC/C(O)=C(\C#N)c2nc3ccccc3s2)cc1 the results were ANO1 activ inactive, GPR7 antag -2, CHT allo act inactive, CHT inh inactive, Kir21 block 0 and ANO1 block 100*.
For CC1(C)NC(=O)N(c2ccc([N+](=O)[O-])c(C(F)(F)F)c2)C1=O the results were ANO1 activ inactive, CHT allo act inactive, CHT inh inactive and ANO1 block inactive.
`O=C1CSC(c2cccnc2)N1Cc1ccc(Cl)cc1Cl` (stereo not drawn) gave ANO1 activ inactive, GPR7 antag -9, CHT allo act inactive, CHT inh inactive, Kir21 block -4.4* and ANO1 block inactive.
`C/C(=N\OCC(=O)OCC(=O)NC(=O)c1ccccc1)c1ccc2c(c1)OCO2` gave ANO1 activ inactive, CHT allo act inactive, CHT inh inactive, Kir21 block 1.4 and ANO1 block inactive.
For Nc1ccc(-c2nc(-c3ccccc3)nc3ccccc23)cc1 the results were GPR7 antag 3, CHT allo act inactive, CHT inh inactive, Kir21 block 1.4 and ANO1 block inactive.
`CC(C(=O)NCCS(=O)(=O)c1ccc(Cl)cc1)S(=O)(=O)c1ccc(Cl)cc1` (stereo not drawn) gave ANO1 activ inactive, GPR7 antag -4, CHT allo act inactive, CHT inh inactive, Kir21 block -0.55 and ANO1 block inactive.
Screening CC(Sc1nnc(Cn2c(=O)sc3ccccc32)n1C)c1ccccc1 (stereo not drawn) returned ANO1 activ inactive, GPR7 antag 13, CHT allo act inactive, CHT inh inactive, Kir21 block -4.2* and ANO1 block inactive.
For O=[N+]([O-])/C=C/c1cn(Cc2ccc(Cl)cc2)c2ccccc12 the results were ANO1 activ inactive, GPR7 antag 5, CHT allo act inactive, CHT inh inactive, Kir21 block -5.7* and ANO1 block inactive.
For CC(Sc1nc(N)cc(=O)[nH]1)C(=O)NC1CCCCC1 (stereo not drawn) the results were ANO1 activ -9.7*, GPR7 antag 0, CHT allo act inactive, CHT inh inactive and ANO1 block inactive.
C=CCn1c(CCc2cc(C(C)(C)C)c(O)c(C(C)(C)C)c2)n[nH]c1=S was read as ANO1 activ inactive, GPR7 antag 5, CHT allo act inactive, CHT inh inactive, Kir21 block -1.6 and ANO1 block inactive.
`COc1ccccc1C(C)NS(=O)(=O)c1cccs1` (stereo not drawn) gave GPR7 antag -3, CHT allo act inactive, CHT inh inactive, Kir21 block -4.5* and ANO1 block inactive.
For COc1ccc(C(=O)OCC(=O)NC2CC2)cc1F the results were ANO1 activ inactive.
`COc1ccc(NC(=O)c2sc3nc(-c4cccnc4)ccc3c2N)cc1OC` gave ANO1 activ inactive, GPR7 antag -11, CHT allo act inactive, CHT inh inactive, Kir21 block 1.1 and ANO1 block inactive.
`COc1cc(/C=C2\C(=O)ON=C2c2ccccc2)cc(Br)c1O` gave ANO1 activ inactive, GPR7 antag -4, CHT allo act inactive, CHT inh inactive, Kir21 block -6.6* and ANO1 block inactive.
`Cc1cc(Cl)ccc1OCC(=O)Nc1ccccc1C(=O)N1CCOCC1` gave ANO1 activ inactive, GPR7 antag -19, CHT allo act inactive, CHT inh inactive, Kir21 block -4.5* and ANO1 block inactive.
O=c1cc(N2CCCCC2)c(-c2ccccc2)nn1Cc1c(Cl)cccc1Cl was read as ANO1 activ -26*, GPR7 antag 0, CHT allo act inactive, CHT inh inactive, Kir21 block -0.08 and ANO1 block 25*.
CCN=c1scc(-c2ccc3c(c2)NC(=O)CO3)n1N=C1CCCC1 was read as ANO1 activ inactive, GPR7 antag -13, CHT allo act inactive, CHT inh inactive, Kir21 block 0 and ANO1 block 100*.
Screening Cc1ccc(Oc2c(C(N)=O)cc([N+](=O)[O-])cc2[N+](=O)[O-])cc1 returned ANO1 activ inactive, GPR7 antag 1, CHT allo act inactive, CHT inh inactive, Kir21 block -5.5* and ANO1 block inactive.
`O=C1C(Cl)=C(Nc2ccccc2)C(=O)c2ccccc21` gave ANO1 activ inactive, GPR7 antag -11, CHT allo act inactive, CHT inh inactive, Kir21 block -0.48 and ANO1 block inactive.
Screening COc1ccc(C(=O)Nc2ccc(CN3CCOCC3)cc2)cc1Br returned ANO1 activ inactive, GPR7 antag -7, CHT allo act inactive, CHT inh inactive, Kir21 block -5.3* and ANO1 block inactive.
For CCc1ccc(S(=O)(=O)N2CCN(C(=O)c3cccnc3)CC2)cc1 the results were ANO1 activ inactive, GPR7 antag -13, CHT allo act inactive, CHT inh inactive, Kir21 block 1.4 and ANO1 block inactive.
For CCNC(=O)N(C)C[C@H]1N[C@@](C)(C(=O)OC)[C@H]2C(=O)N(C)C(=O)[C@@H]12 the results were ANO1 activ inactive.
For COc1ccccc1NC(=O)c1ccccc1C(=O)N(C)Cc1ccccc1 the results were ANO1 activ inactive.
